D2 PAM-1 – positive allosteric modulators of human D2 dopamine receptor; hit rate 0.34% among 340,000; potentiation, % at 10 µM; HEK293 T-REx D2, calcium flux, EC20 dopamine potentiation;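 active = potentiation over 3 SD above the plate norm, cut at about 30% in these data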
Target sequence (P14416 whole entry, looked up): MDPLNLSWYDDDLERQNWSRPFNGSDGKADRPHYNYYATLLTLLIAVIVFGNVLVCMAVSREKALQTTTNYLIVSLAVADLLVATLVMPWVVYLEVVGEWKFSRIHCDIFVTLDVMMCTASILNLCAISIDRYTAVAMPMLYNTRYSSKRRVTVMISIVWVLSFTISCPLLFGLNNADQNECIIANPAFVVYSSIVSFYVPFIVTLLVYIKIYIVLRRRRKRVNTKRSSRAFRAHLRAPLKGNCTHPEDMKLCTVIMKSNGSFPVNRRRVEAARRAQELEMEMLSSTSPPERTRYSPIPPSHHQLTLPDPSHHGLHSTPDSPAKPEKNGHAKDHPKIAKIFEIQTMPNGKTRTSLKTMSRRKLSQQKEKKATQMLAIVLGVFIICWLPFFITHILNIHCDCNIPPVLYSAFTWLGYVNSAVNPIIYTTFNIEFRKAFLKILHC
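Calcium flux readout, no-wash dye, 1 read/s. Inducible HEK293 Trex D2 line, overnight 30 C. Compound alone 180 s (agonist flags), then EC20 dopamine, another 180 s to score potentiation.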
D2 ag-1 – D2 dopamine receptor (human) agonism; P14416; HEK293 T-REx D2 cells, calcium flux agonist mode; activation, % at 2 µM; hit rate 0.53% among 340,000;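 active = activation over 3 SD above normal in the single-dose calcium agonist read, cut at about 30% in these data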
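Tetracycline-induced HEK293 T-REx cells with force-coupled D2 receptor, plated overnight at 30 C, loaded with no-wash calcium dye. After a 10 s baseline, compound was pin-added and calcium flux read kinetically for 180 s; calcium rises flagged agonists.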
D2 PAM-2 – human D2 receptor positive allosteric modulation; DiscoveRx D2 beta-arrestin cells, luminescence, 90 min; 100% = 57 uM dopamine signal; hit rate 0.23% among 360,000; potentiation, % (concentration not given with the values); AID 624464; P14416; in the data active = potentiation above about 50%; inconclusive = mostly about 30% to 49%
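PathHunter beta-arrestin assay in DiscoveRx D2 cells. Compounds were added with an EC20 of dopamine (50 nM final) for 90 min at 37 deg C. Luminescence was read 1 h after detection reagent, with 57 uM dopamine as the EC100 control.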
D2 ag-2 – activates the human D2 dopamine receptor | P14416 | DiscoveRx PathHunter D2 beta-arrestin, luminescence, 90 min; 100% = 57 uM dopamine signal | activation, % (concentration not given with the values) | hit rate 0.084% among 360,000; in the data active = activation above about 40%; inconclusive = between about 15% and that limit
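Agonist mode: compounds alone added to overnight-plated D2 PathHunter cells for 90 min at 37 C, with 57 uM final dopamine (EC100) defining full response. Beta-arrestin recruitment detected by chemiluminescent reagent, read after 1 h at ambient temperature.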
D2 antagonist – antagonists of human D2 dopamine receptor; P14416; HEK293 TREx D2 cells, calcium flux, dopamine EC80; hit rate 2% among 340,000; inhibition, % at 10 µM; in the data active = inhibition above about 30%; inactive = below that, where a call was filed
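Calcium mobilization kinetics were recorded at 1 s intervals in tetracycline-induced HEK293 T-REx D2 cells, first for 180 s after compound addition and then 180 s after EC80 dopamine.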
Hits are given with their value; n = inactive; u = inconclusive; x = no result shown; ! = repeats disagree. Shown are actives, neighbours in structure and some others; about 2.4% of the full set was active somewhere.

SMILES	D2 PAM-1	D2 ag-1	D2 PAM-2	D2 ag-2	D2 antagonist
COc1cccc(NC(=S)N2CCN(c3ccccn3)CC2)c1	n	32	n	u	n
Cc1ccc(SCC(=O)NC(C)(C)C)cc1	n	n	n	n	37
Cc1ccc(C(=O)O/N=C2\CCSc3ccc(C)cc32)cc1	n	n	n	n	n
Cc1cc2ncn(C3CC(=O)N(Cc4ccccc4)C3=O)c2cc1C (stereo unspecified)	39.4	n	n	n	n
COCCSc1ccccc1C(=O)N1CCCC(C)C1 (stereo unspecified)	n	n	n	n	n
CCOC(=O)CNC(=O)CSc1nnc(-c2ccco2)n1Cc1ccco1	n	n	n	n	n
C[C@@H]1CN([C@H](C)CO)C(=O)c2cc(Br)cnc2O[C@@H]1CN(C)C(=O)C1CCOCC1	x	x	n	n	x
CCC(=O)N(Cc1ccco1)Cc1cc2cccc(C)c2n2nnnc12	n	n	n	n	34.0
c1ccc2c(c1)CCCN2Cc1nnnn1CC1CCCO1 (stereo unspecified)	32.3	n	n	n	n
Cc1cccc(N2CCN(CCCNC(=O)C3CCCN(c4ncnc5c4nc4n5CCCCC4)C3)CC2C)c1 (stereo unspecified)	n	n	n	n	56
COc1ccc(CNC(=O)CCC(=O)N2CCN(C(C)=O)CC2)cc1	n	n	n	n	n
CC(C)(CC(=O)NCc1ccc(Cl)cc1Cl)CC1=NS(=O)(=O)c2ccccc2N1	n	n	x	x	x
CSCCC(NC(=O)c1ccco1)C(=O)O (stereo unspecified)	31	n	n	n	n
Cc1c(Nc2c3ccccc3nc3ccccc23)c(=O)n(-c2ccccc2)n1C	n	n	n	n	n
CN(C)CCOc1ccccc1-c1ccccc1	x	x	n	n	x
COc1ccc(-c2cn3c(n2)sc2cc(C(=O)Nc4ccc(C)c(C)c4)ccc23)cc1	n	n	x	x	x
O=C1CCC(C(=O)N2CCN(c3ccc(F)cc3)CC2)CN1CC1CCCCC1 (stereo unspecified)	n	n	n	n	n
CCOc1ccc2c(c1)c(C(C)=O)c(C)n2-c1ccccc1	n	39.8	n	n	n
CC1CCC(=O)N(CCSc2ccccc2)CC1 (stereo unspecified)	n	n	n	n	33
O=C(c1cccnc1)N1CCN(Cc2cccc(F)c2)CC1	n	n	n	n	n
O=C(Nc1cccc(Cl)c1)c1cc(S(=O)(=O)N2CCCc3ccccc32)ccc1F	n	x	x	x	x
O=c1oc2ccccc2cc1-c1nc2c(s1)CCc1ccccc1-2	n	n	u	n	n
COc1ccc(-c2cc3ccccc3n2CC(O)CNCCO)cc1 (stereo unspecified)	x	x	n	n	x
N#CCCN(C(=O)COC(=O)CSc1ccc(Cl)cc1)c1ccccc1	x	x	n	n	x
COc1ccc(CNC(=O)Nc2cc(C)cc(C)c2)cc1	n	n	n	n	n
SMILES	D2 PAM-1	D2 ag-1	D2 PAM-2	D2 ag-2	D2 antagonist
CCCOc1ccc(C(=O)NCC(c2cccs2)N(C)C)cc1OC (stereo unspecified)	n	n	n	n	n
O=C(c1ccc2c(c1)OCO2)C1CCCN(C2CCN(CCc3ccccc3)CC2)C1 (stereo unspecified)	n	n	n	n	69.8
Cc1cccc(C)c1OCC(O)CN1CCc2ccccc2C1 (stereo unspecified)	x	x	n	n	x
Cc1cc(C)cc(NC(=O)C/C(N)=N/O)c1	n	n	n	n	71.5
CCN(C(=O)COC(=O)c1cc(=O)[nH]c2ccccc12)c1c(N)n(Cc2ccccc2)c(=O)[nH]c1=O	x	x	n	n	x
COc1ccc(C(=O)NCCSCc2ccc(C)cc2)cc1	n	n	n	n	n
Cc1cc(C(=O)OCC(=O)Nc2cc(S(=O)(=O)N(C)C)ccc2Cl)c2ccccc2n1	n	n	n	n	n
Cc1ccc(NC(=O)N2CCN(C/C=C/c3ccccc3)CC2)cc1	n	n	n	n	n
CCc1ccc(OC(C)c2nc(-c3ccc(-n4cccc4)cc3)no2)cc1 (stereo unspecified)	n	n	x	x	x
COc1ccc(NC(=O)COC(=O)c2cc(OC)c(OC)cc2NC(=O)c2ccco2)cc1OC	n	n	n	n	57.5
CCc1nn(C(C)C(=O)N2CCN(c3cccc(C(F)(F)F)c3)CC2)c(=O)c2cc3occc3n12 (stereo unspecified)	n	n	x	x	x
COc1cc2c(cc1OC)C(c1ccccc1C(F)(F)F)CC(=O)N2 (stereo unspecified)	n	n	n	n	n
Cc1nc(-n2nc(C)c(CCC(C)C)c2C)sc1C(=O)Nc1ccc(Br)cc1	n	x	x	x	x
COc1cccc(/C=C/C(=O)Nc2ccc3c(c2)OCCO3)c1OC	n	n	n	n	69.1
O=c1onc(-c2ccc(Cl)cc2Cl)n1-c1cccnc1	n	n	59.3	59.9	n
CCn1c(C)c(C(=O)c2ccccc2)c(C#N)c1C(=O)O	n	n	n	n	33.4
Cc1[nH]c(=S)[nH]c(=O)c1Cc1ccc(OCC(C)C)cc1	n	n	n	n	30.7
CCOc1ccc(Nc2oc(/C=C/c3cccc(OC)c3)nc2C#N)cc1	n	n	x	x	x
CCN(CC)CC(=O)Nc1cc(N(C)C)nc2ccccc12	n	n	n	n	n
CC(C)N(c1ccccc1)c1ccc(NC(=S)NCCN(C)C)cc1	n	n	n	n	82.5
NNC(=O)c1ccc(COCC(F)(F)F)cc1	n	n	n	n	53
COc1ccccc1N1CCN(C2CCCN(S(=O)(=O)c3ccc(C)cc3)C2)CC1 (stereo unspecified)	n	n	n	n	66
Nc1nc(Nc2ccccc2F)nc(N2CCCC2)c1[N+](=O)[O-]	n	n	n	n	n
CCCCCCc1cc2cc(/C(N)=N/NC(=O)c3ccncc3)c(=O)oc2cc1O	n	34	n	n	n
O=C(c1ccc2c(c1)OCCO2)C1CCN(C(=O)Nc2ccc(F)cc2)CC1	n	n	n	n	n
SMILES	D2 PAM-1	D2 ag-1	D2 PAM-2	D2 ag-2	D2 antagonist
Cc1cccc(C)c1NC(=O)CNC(=O)CN1C(=O)NC2(CCc3ccccc32)C1=O (stereo unspecified)	n	n	n	n	33
CCN(C[C@H]1N[C@@](CC)(C(=O)OC)[C@H]2C(=O)N(Cc3ccccc3)C(=O)[C@@H]12)C(=O)c1ccc(C(C)(C)C)cc1	x	x	57	u	x
Cc1c(Cl)c([N+](=O)[O-])nn1CC(=O)NCc1ccco1	n	n	n	n	42.1
COC(=O)Cc1c(C)c2ccc3c(c2oc1=O)CN(Cc1ccccc1Cl)CO3	n	n	x	x	x
CC1CCCCC1NC(=O)CSc1nc2ccccc2[nH]1 (stereo unspecified)	36.9	n	n	n	n
CCCNC(=O)C1(C)CCCN(C(=O)COc2ccc(C(C)(C)C)cc2)C1 (stereo unspecified)	x	x	n	n	x
CCn1c(=O)cc(OCC(=O)NCCCN2CC(C)CC(C)C2)c2ccccc21 (stereo unspecified)	n	n	n	n	58
